Here are results for 17 molecules from PubChem BioAssay.

Experiment [1] deals with XIP peptide (Xip251-270) binding. Kind of experiment: XIP fragment 251-270 binding compounds – biochemical, small-molecule microarray, fluorescence 635/667 nm, 0.1 µg/mL protein, primary screen (AID 1182). Particulars: fluorescent protein binding, 635 nm, higher = more signal, called active from +8 up or from −8 down.
For a further experiment, the system named is XIP peptide (Xip251-270). Description: compounds binding XIP fragment 251-270 – biochemical, small-molecule microarray, fluorescence 635/667 nm, 0.5 µg/mL protein, primary screen (AID 1183). Particulars: fluorescence 635 nm, higher = more signal.
Experiment [2] is described as follows: blood-stage malaria parasite viability loss – strain 3D7, DAPI fluorescence, 100 nL, primary screen (AID 1184).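 Note: parasites grown inside human red blood cells in medium with human serum.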 Particulars: P. falciparum 3D7 growth, 3 d, higher = more signal.
The target in experiment [3] is Homeobox protein Hox-A13 (Mus musculus) (UniProt Q62424). Kind of experiment: disruptors of Hoxa13 oligonucleotide interaction – biochemical, fluorescence polarization, labeled oligonucleotide, primary screen (AID 1185). Conditions: Hoxa13:DNA binding, 15 min, higher = more signal, called active from +8 up or from −8 down. Background: In fluorescence polarisation assays a small probe gives low polarisation when free and higher when bound to something large.
Homeobox protein Hox-A13 (Mus musculus), sequence (Q62424 whole entry, looked up): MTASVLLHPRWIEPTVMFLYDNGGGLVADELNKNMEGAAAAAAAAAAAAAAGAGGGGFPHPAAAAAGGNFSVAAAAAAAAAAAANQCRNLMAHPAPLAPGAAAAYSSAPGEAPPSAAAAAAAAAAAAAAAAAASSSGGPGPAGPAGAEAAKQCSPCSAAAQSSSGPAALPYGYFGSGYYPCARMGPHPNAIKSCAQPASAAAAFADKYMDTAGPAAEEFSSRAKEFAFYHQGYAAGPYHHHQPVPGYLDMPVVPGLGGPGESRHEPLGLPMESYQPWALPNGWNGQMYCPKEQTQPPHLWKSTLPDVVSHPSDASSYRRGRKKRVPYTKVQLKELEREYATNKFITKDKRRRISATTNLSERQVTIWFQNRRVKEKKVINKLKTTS

A short description of experiment [4]: blockers of DNA damage checkpoint Chk1 activation – imaging, HeLa, hydroxyurea, phospho-Chk1 antibody, percent positive cells, primary screen (AID 1186). Particulars: hydroxyurea-induced phospho-Chk1 immunofluorescence imaging, higher = more signal.
Experiment [5] in a line: blockers of DNA damage checkpoint Chk1 activation – imaging, HeLa, hydroxyurea, phospho-Chk1 nuclear intensity, primary screen (AID 1187). Particulars: hydroxyurea-induced phospho-Chk1 immunofluorescence imaging, higher = more signal.

Calls of active or inactive are those of the source. Unless noted, the rule behind the calls is not given here.

With `COc1ccccc1CN1C(=O)c2ccccc2[C@](Cc2ccccc2I)(C(=O)NCCN2CCOCC2)[C@@H]1c1ccc(CO)cc1`, the composite z-score in experiment [1] was -0.0028 (inactive); in the experiment on XIP peptide (Xip251-270), 0.755. In addition, the z-score was -2.26 in experiment [2], -4.74 (inactive) in experiment [3], -0.252 (inactive) in experiment [4] and 0.0168 (inactive) in experiment [5].

Consider `C=C(/C(=C/C[C@@H](OC(=O)c1ccncc1)c1ccccc1OCCO)c1cnc2ccccc2c1)C(C)C`, for which the results for the composite z-score (in experiment [1]; in the experiment on XIP peptide (Xip251-270)) were 0.509 (inactive) and 0.723, respectively. For the same molecule, the z-score in experiment [2] is -2.55; in experiment [3] it was -4.63 (inactive); in experiment [4], 0.864 (inactive); in experiment [5], 0.737 (inactive).

`C[C@H]1NC(=O)C([C@@H](C)OCc2ccccc2)NC(=O)[C@@]23C(=O)N[C@@H](Cc4ccccc4)C2[C@H](C)[C@@]2(C)O[C@H]2C3/C=C/CC/C=C/CNC1=O` (some centres not stated): the values for the composite z-score (in experiment [1]; with XIP peptide (Xip251-270)) were 0.249 (inactive) and -0.764, respectively. The z-score in experiment [2] is -2.74; in experiment [3], -6.35 (inactive); in experiment [4], -0.295 (inactive); in experiment [5], 0.3 (inactive).

`CCCCC=C[C@@H](NC(=O)CCc1ccccc1)c1ccccc1`: the results for the composite z-score (in experiment [1]; in the experiment on XIP peptide (Xip251-270)) were 0.286 (inactive) and 0.518, respectively. In addition, the z-score in experiment [2] was -0.425; in experiment [3], -0.0682 (inactive); in experiment [4], -0.522 (inactive); in experiment [5], -0.805 (inactive).

For `O=[N+]([O-])c1ccc(C[n+]2ccc(-c3ccc(CO)cc3)cc2)o1`, the composite z-score in experiment [1] is 0.406 (inactive); in the experiment with XIP peptide (Xip251-270), 0.905. In addition, the z-score was -1.29 in experiment [2], -3.8 (inactive) in experiment [3], 0.137 (inactive) in experiment [4] and 0.657 (inactive) in experiment [5].

Consider `CCOC(=O)C1=CC[C@@H](c2cccc(Br)c2)N(S(=O)(=O)c2ccc(C)cc2)[C@H]1c1ccc([N+](=O)[O-])cc1`, for which the composite z-score is 0.422 (inactive) in experiment [1] and 0.707 in the experiment with XIP peptide (Xip251-270). The z-score in experiment [2] is -1.92; in experiment [3], 4.18 (inactive); in experiment [4], 0.476 (inactive); in experiment [5], 0.508 (inactive).

Consider `COCCOC(=O)N1C(=O)[C@@]2(c3cc(C#CC4(O)CCCCCC4)ccc31)[C@H](C(=O)N1CCc3cc(OC)c(OC)cc3C1)[C@H]1C(=O)O[C@H](c3ccccc3)[C@H](c3ccccc3)N1[C@@H]2c1ccccc1OCCO`, for which the composite z-score in experiment [1] was -0.0915 (inactive); in the experiment on XIP peptide (Xip251-270), 0.771. Moreover, the z-score in experiment [2] was -1.99; in experiment [3] it was 0.772 (inactive); in experiment [4] it was 0.286 (inactive); in experiment [5], 1.13 (inactive).

In the case of `COCCOC(=O)N1C(=O)[C@@]2(c3cc(C#CC4(O)CCCCCC4)ccc31)[C@H](C(=O)NC[C@H](O)c1ccccc1)[C@H]1C(=O)O[C@H](c3ccccc3)[C@H](c3ccccc3)N1[C@@H]2c1ccc(OCCO)cc1`, the composite z-score in experiment [1] is -0.274 (inactive); in the experiment with XIP peptide (Xip251-270) it was 0.624. Moreover, the z-score in experiment [2] was -1.19; in experiment [3], -0.375 (inactive); in experiment [4] it was 0.0542 (inactive); in experiment [5] it was 0.167 (inactive).

Turning to `Cc1ccc(-c2cccc(=O)o2)cc1`, the composite z-score in experiment [1] is -0.0449 (inactive); in the experiment with XIP peptide (Xip251-270), -0.776. For the same molecule, the z-score in experiment [2] was 0.842; in experiment [3], -1.28 (inactive); in experiment [4], 0.45 (inactive); in experiment [5], -0.203 (inactive).

For `CC(C)N1C(=O)c2ccccc2[C@](C)(C(=O)O)[C@@H]1c1ccc(CO)cc1`, the composite z-score is 0.202 (inactive) in experiment [1] and 0.0967 in the experiment on XIP peptide (Xip251-270). In addition, the z-score in experiment [2] was 0.859; in experiment [3] it was -1.63 (inactive); in experiment [4], 0.113 (inactive); in experiment [5] it was 0.318 (inactive).

Turning to `C[C@]12C(=O)N(CCCCCO)[C@@H]3C(=O)N(c4ccc(Cl)cc4)CC=CC31O[C@@H]1/C=C\CCCOC(=O)C12` (some centres not stated), the composite z-score in experiment [1] is 0.951 (inactive); with XIP peptide (Xip251-270), 0.0211. Besides, the z-score was 1.77 in experiment [2], -4.29 (inactive) in experiment [3], 0.0276 (inactive) in experiment [4] and 0.596 (inactive) in experiment [5].

Regarding `O=C1O[C@@H](c2ccccc2)[C@@H](c2ccccc2)N2[C@@H](c3ccc(O)cc3)[C@]3(C(=O)Nc4ccc(C#CC5=CCCCC5)cc43)[C@@H](C(=O)Nc3nc4ccccc4s3)[C@H]12`, the composite z-score in experiment [1] was 0.433 (inactive); with XIP peptide (Xip251-270) it was 0.708. Moreover, the z-score was -0.775 in experiment [2], 3.56 (inactive) in experiment [3], -0.315 (inactive) in experiment [4] and -0.363 (inactive) in experiment [5].

For `CC(C)CCC[C@@H](C)[C@H]1CC[C@@]2(C)C3=C(CC[C@]12C)[C@@]1(C)CC[C@H](OC(=O)C(C)(C)C)C(C)(C)C1CC3` (some centres not stated), the composite z-score was 0.434 (inactive) in experiment [1] and -0.0722 in the experiment with XIP peptide (Xip251-270). Further, the z-score in experiment [2] was -1.29; in experiment [3], -1.44 (inactive); in experiment [4] it was -1.13 (inactive); in experiment [5] it was -1.89 (inactive).

For the molecule `COc1ccc([Si](C)(C)[C@@H]2[C@@H](CC(=O)N(CCO)Cc3ccccc3)O[C@]3(C(=O)N(C)c4c(Br)cc(C)cc43)[C@H]2C)cc1`, the figures for the composite z-score (in experiment [1]; with XIP peptide (Xip251-270)) were 0.48 (inactive) and 0.373, respectively. In addition, the z-score in experiment [2] is -1.48; in experiment [3], -6.47 (inactive); in experiment [4], -0.743 (inactive); in experiment [5] it was -1.69 (inactive).

On to `Cc1ccc(S[C@]2(C(=O)O)CC(=O)N(C3CCCCC3)[C@@H]2c2ccc(CO)cc2)cc1`, for which the composite z-score in experiment [1] was 1.15 (inactive); with XIP peptide (Xip251-270) it was 0.929. In addition, the z-score is 0.756 in experiment [2], -3.31 (inactive) in experiment [3], -0.643 (inactive) in experiment [4] and -0.583 (inactive) in experiment [5].

For the molecule `CC(C)(C)OC(=O)CC[C@@]1(C(=O)N2CCCCC2)N=C(c2ccc(OCCCO)cc2)O[C@@H]1c1ccccc1CN=[N+]=[N-]`, the composite z-score in experiment [1] is 1.32 (inactive); in the experiment on XIP peptide (Xip251-270) it was 0.824. The z-score in experiment [2] was -2.24; in experiment [3] it was -4.37 (inactive); in experiment [4], -0.325 (inactive); in experiment [5], -0.038 (inactive).

In the case of `C[N+](C)(C)CCCC[C@@H]1NC(=O)[C@@H]2C[C@H](C(=O)O)[C@H](c3cccc(OCCO)c3)N2C1=O`, the composite z-score was 1.36 (inactive) in experiment [1] and 0.246 in the experiment on XIP peptide (Xip251-270). Also, the z-score is -0.0179 in experiment [2], -3.69 (inactive) in experiment [3], 0.153 (inactive) in experiment [4] and 0.16 (inactive) in experiment [5].
